High-throughput results as filed in PubChem BioAssay.
The list is not random: actives were taken first. Their share in the collection is about 3.5%.
BoNT-F LC inh = BoNT F light chain protease inhibition; Multiplex microsphere protease cleavage assay, flow cytometry; 0.22% of 360,000 active; inhibition, % at 10 µM; in the data active = inhibition above about 35%, passing the limit was not always enough; inconclusive = no clear call, values can overlap the other calls
BoNT-A LC inh2 = BoNT A light chain protease inhibition | inhibition, % at 10 µM | 0.17% of 360,000 active | multiplex microsphere protease substrate cleavage, flow cytometry
Autofluor counter = flagged as autofluorescent in microsphere protease counterscreen. compound autofluorescence counterscreen, microsphere flow cytometry; active compounds read high. fluorescence intensity (concentration not given with the values). 3.1% of 360,000 active; in the data active = fluorescence intensity above about 16000; inconclusive = no clear call, values can overlap the other calls
Anthrax LF prot = inhibitors of Bacillus anthracis lethal factor protease | P15917 | multiplex microsphere protease cleavage assay, LF | inhibition, % at 10 µM | 0.12% of 360,000 active | AID 588501
Target sequence (P15917 whole entry, looked up): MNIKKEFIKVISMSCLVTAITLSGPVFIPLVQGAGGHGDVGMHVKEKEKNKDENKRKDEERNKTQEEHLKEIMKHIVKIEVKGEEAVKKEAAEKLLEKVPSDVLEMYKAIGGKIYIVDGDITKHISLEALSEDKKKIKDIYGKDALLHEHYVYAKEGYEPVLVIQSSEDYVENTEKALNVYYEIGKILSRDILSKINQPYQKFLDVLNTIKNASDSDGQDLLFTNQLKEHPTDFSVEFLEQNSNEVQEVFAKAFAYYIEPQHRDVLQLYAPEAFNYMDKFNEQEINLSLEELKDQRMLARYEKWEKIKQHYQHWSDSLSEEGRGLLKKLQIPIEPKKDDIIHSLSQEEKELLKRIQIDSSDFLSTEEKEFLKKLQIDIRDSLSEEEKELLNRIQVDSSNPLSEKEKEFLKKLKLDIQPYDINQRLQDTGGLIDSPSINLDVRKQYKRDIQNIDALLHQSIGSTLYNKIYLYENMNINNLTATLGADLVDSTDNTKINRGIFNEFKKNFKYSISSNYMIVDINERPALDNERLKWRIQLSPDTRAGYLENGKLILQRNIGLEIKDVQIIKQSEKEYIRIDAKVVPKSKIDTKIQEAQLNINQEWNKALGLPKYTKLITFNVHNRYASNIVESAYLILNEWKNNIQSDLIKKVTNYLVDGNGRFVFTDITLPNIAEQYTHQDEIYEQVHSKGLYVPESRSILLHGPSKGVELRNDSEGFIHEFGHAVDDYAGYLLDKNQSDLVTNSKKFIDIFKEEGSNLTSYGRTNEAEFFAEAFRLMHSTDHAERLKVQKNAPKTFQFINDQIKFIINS
Each line names hits and unclear results; the compound was inactive in the other large screens. Rule as the data show it, unless noted: active = inhibition above about 30%; inconclusive = no clear call, values can overlap the other calls; inactive = below that.

O=C(Nc1nnc([C@@H]2O[C@H](CO)[C@@H](O)[C@H]2O)s1)Nc1ccccc1C(F)(F)F	none
CC(=O)Oc1ccc(NC(=O)C2CCCCC2)c(C(=O)O)c1	Autofluor counter 20737
CCOc1ccc(C(=O)NCC(=O)NCC2CCCCC2)cc1OCC	none
COc1ccc(N(C(=O)c2snc(C(N)=O)c2N)C(C(=O)NC2CCCC2)c2ccc(F)cc2)c(OC)c1 (stereo not given)	none
COc1cc(OC)c(C2=NOC(C(=O)N3CCCc4ccccc43)C2)cc1Cl (stereo not given)	Autofluor counter 23619
CCOC(=O)C1CCCN(C(=O)c2cc3c(C)nc4ccccc4c3o2)C1 (stereo not given)	Autofluor counter 22194
Cc1ncoc1C(=O)Nc1ccccc1C(N)=O	Autofluor counter 23428
Cc1nnc(SCCc2ccccc2)[nH]c1=O	BoNT-A LC inh2 inconclusive, Autofluor counter 19226
O=C(COc1ccc(F)cc1)NCC1CCCO1 (stereo not given)	BoNT-A LC inh2 inconclusive, Autofluor counter 24747
Nc1nc(SCCO)[nH]c(=O)c1NC(=O)c1ccco1	Autofluor counter 19769
COc1ccc(S(=O)(=O)n2nc(C)cc2C)cc1OC	none
COc1cc(Cl)c(C)cc1NC(=O)CSc1ccc(C)cc1	Autofluor counter 23633
O=C(CSc1nnc(-c2ccccn2)o1)Nc1ccccc1F	none
O=C(O)/C=C/C(=O)Nc1ccc(C2(c3ccc(NC(=O)/C=C/C(=O)O)cc3)c3ccccc3-c3ccccc32)cc1	none
CCc1c(C)nc2ncnn2c1N1CCCC(C(=O)Nc2ccc(NC(C)=O)cc2)C1 (stereo not given)	none
COc1ccc(CNC(=O)c2noc3c2CCCCC3)cc1	Autofluor counter 21035
CCOC(=O)CSc1nc2cc(C(=O)N3CCCC3)ccc2c(=O)n1Cc1ccccc1	none
COC(=O)c1[nH]c2ccccc2c1NS(=O)(=O)c1ccc(F)c(C)c1	Autofluor counter 16616
CCOc1ccc(-n2c(=S)sc3c(=O)[nH]c(SCC(=O)NCc4ccco4)nc32)cc1	BoNT-A LC inh2 inconclusive, Autofluor counter 20051
CC(C)(C)NC(=S)Nc1ccc(Nc2ccccc2)cc1	none
CC(C)(C)NC(=S)Nc1ccc(Br)cc1	Autofluor counter 22615
O=C(OCC1OC(n2cnc3c(N(C(=O)c4ccccc4)C(=O)c4ccccc4)ncnc32)C(O)C1F)c1ccccc1 (stereo not given)	Autofluor counter 24792
O=C(Nc1ccc2oc(-c3ccccc3)nc2c1)c1cc(-n2cnnc2)ccc1Cl	none
Nc1cc(OCc2ccccc2)ccc1OCc1ccccc1	none
CCN(CC)C(=O)[C@H]1C[C@H](CC(=O)NCc2ccc(OC)c(OC)c2)C(=O)N2CCc3c([nH]c4ccc(Cl)cc34)[C@]12C	none
Cc1ccc(C(=O)NC2CCN(S(=O)(=O)c3ccccc3)CC2)cc1	none
CCOC(=O)c1cccc(NC(=O)CSc2nc3ccccc3c(=O)n2CCOC)c1	BoNT-A LC inh2 inconclusive, Autofluor counter 22521
Cc1ccc(C(C(=O)NC2CCCC2)N(C(=O)c2csnn2)c2ccccc2)o1 (stereo not given)	none
O=C(NCCCN1CCOCC1)C(C(=O)c1ccccc1)n1ccccc1=O (stereo not given)	Autofluor counter 22755
Cc1ccc(S(=O)(=O)N2CCC(=O)c3ccccc32)cc1	none
CCCN(CC(=O)Nc1ccccc1OC)C(=O)CCNC(=O)c1ccccc1OC	Autofluor counter inconclusive
O=C(CSCc1cnn(-c2ccccc2)c1-n1cccc1)N1CCN(Cc2ccccc2)CC1	BoNT-A LC inh2 inconclusive, Autofluor counter 18611
CC(=O)N(Nc1ccccc1)c1ccccc1	BoNT-F LC inh 35
CC(Nc1nc(-c2cccc(Br)c2)cs1)c1nc2cc(Cl)c(N3CCCCC3)cc2n1CCOCCO (stereo not given)	none
CC(=O)NS(=O)(=O)c1ccc2sc(C)nc2c1	none
O=C1CCCC(O)=C1C(C#Cc1ccccc1)C1=C(O)CCCC1=O	Autofluor counter 17723
CC(C)(C)OC(=O)NCCCCCc1nnc(SCC(=O)Nc2cccc(Cl)c2)o1	Autofluor counter 16480
CN1CCN(C2OC(=O)c3ccccc32)CC1 (stereo not given)	Autofluor counter 17143
Cc1nn(C(=O)c2cccc([N+](=O)[O-])c2)c(C)c1Cl	none
O=[N+]([O-])c1cccc(/C=N/n2c(COc3ccccc3)n[nH]c2=S)c1	Autofluor counter 16172
Cc1ccc(CNc2nc(C)nc3sc4c(c23)CCC4)cc1	BoNT-A LC inh2 inconclusive, Autofluor counter 17440
O=C(CSCc1ccccc1Cl)Nc1ccc2c(c1)OCCO2	BoNT-A LC inh2 inconclusive, Autofluor counter 20949
CCCN1CN(Cc2ccco2)c2nc3ccccc3n2C1	BoNT-A LC inh2 inconclusive, Autofluor counter 18478
O=C(c1cc(-c2cccs2)nc2ccccc12)N1CCN(S(=O)(=O)c2ccccc2)CC1	Autofluor counter 16484
O=C(NCc1ccccc1)C1CCC(=O)N(CCCN2CCCC2=O)C1 (stereo not given)	none
